About 2,000 (36%) of roughly 5,500 compounds were called active. Roughly 18% stayed inconclusive and do not appear here. Cut-off read from the data, not from the text of the source: active = normalized growth mostly below about 0.91 (no sharp cut-off); inconclusive = no clear call, values can overlap the other calls; inactive = mostly above about 0.92. The list shows a part of the results.
Experiment: chemical genetic growth profiling, strain panel (AID 1159580);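 note: tested at 20 µM; growth read once vehicle control cultures reached saturation at 30 °C; 1 = growth at the plate median or of vehicle wells; lower values mean less growth of the strain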
Conditions: growth OD

Measured: normalized growth

O=C(CCBr)N1CCN(C(=O)CCBr)CC1
inactive: S. cerevisiae deletion strains, locus YJR066W, strain TOR1, active compounds read low 0.961 | S. cerevisiae deletion strains, locus YKL009W, strain mrt4, active compounds read low 0.993 | S. cerevisiae deletion strains, locus YKL068W, active compounds read low 1 | S. cerevisiae deletion strains, locus YKL085W, strain MDH1 (second series), active compounds read low 1.01 | S. cerevisiae deletion strains, locus YKL085W, strain MDH1, active compounds read low 1.01 | S. cerevisiae deletion strains, locus YKL160W, strain elf1, active compounds read low 1.03 | S. cerevisiae deletion strains, locus YKL190W, strain CNB1, active compounds read low 1 | S. cerevisiae deletion strains, locus YKR001C, strain vps1, active compounds read low 0.997 | S. cerevisiae deletion strains, locus YKR026C, strain gcn3, active compounds read low 1.01 | S. cerevisiae deletion strains, locus YKR091W, strain srl3, active compounds read low 1.01 | S. cerevisiae deletion strains, locus YLL001W, strain dnm1, active compounds read low 1.01 | S. cerevisiae deletion strains, locus YLL026W, active compounds read low 1.01 | S. cerevisiae deletion strains, locus YLL041C, strain sdh2, active compounds read low 1.01 | S. cerevisiae deletion strains, locus YLR027C, strain aat2, active compounds read low 1.02 | S. cerevisiae deletion strains, locus YLR039C, strain RIC1, active compounds read low 1 | S. cerevisiae deletion strains, locus YLR058C, strain SHM2, active compounds read low 1.01 | S. cerevisiae deletion strains, locus YLR102C, strain apc9, active compounds read low 0.991 | S. cerevisiae deletion strains, locus YLR113W, strain HOG1, active compounds read low 0.979 | S. cerevisiae deletion strains, locus YLR221C, strain rsa3, active compounds read low 1.01 | S. cerevisiae deletion strains, locus YLR258W, strain gsy2, active compounds read low 1.02 | S. cerevisiae deletion strains, locus YLR262C, strain YPT6 (second series), active compounds read low 1.03 | S. cerevisiae deletion strains, locus YLR262C, strain YPT6, active compounds read low 1.02 | S. cerevisiae deletion strains, locus YLR268W, strain sec22, active compounds read low 1 | S. cerevisiae deletion strains, locus YLR320W, strain mms22, active compounds read low 1.03 | S. cerevisiae deletion strains, locus YLR330W, strain CHS5, active compounds read low 1.01 | S. cerevisiae deletion strains, locus YLR342W, strain FKS1 (second series), active compounds read low 1 | S. cerevisiae deletion strains, locus YLR342W, strain FKS1, active compounds read low 1.02 | S. cerevisiae deletion strains, locus YLR357W, strain rsc2, active compounds read low 1 | S. cerevisiae deletion strains, locus YLR370C, strain arc18, active compounds read low 1.02 | S. cerevisiae deletion strains, locus YLR371W, strain rom2, active compounds read low 0.991 | S. cerevisiae deletion strains, locus YLR384C, strain iki3, active compounds read low 1.02 | S. cerevisiae deletion strains, locus YLR418C, strain cdc73, active compounds read low 1.01 | S. cerevisiae deletion strains, locus YML016C, strain PPZ1, active compounds read low 1.01 | S. cerevisiae deletion strains, locus YML032C, strain rad52, active compounds read low 1 | S. cerevisiae deletion strains, locus YML120C, strain ndi1, active compounds read low 1.02 | S. cerevisiae deletion strains, locus YML124C, strain tub3, active compounds read low 0.991 | S. cerevisiae deletion strains, locus YMR058W, strain fet3, active compounds read low 1.01 | S. cerevisiae deletion strains, locus YMR078C, strain ctf18, active compounds read low 1.01 | S. cerevisiae deletion strains, locus YMR125W, strain sto1, active compounds read low 1.03 | S. cerevisiae deletion strains, locus YMR129W, active compounds read low 1.02 | S. cerevisiae deletion strains, locus YMR205C, strain PFK2, active compounds read low 1.03 | S. cerevisiae deletion strains, locus YMR223W, strain ubp8, active compounds read low 0.999 | S. cerevisiae deletion strains, locus YMR231W, strain pep5, active compounds read low 1.03 | S. cerevisiae deletion strains, locus YMR307W, strain GAS1, active compounds read low 0.993 | S. cerevisiae deletion strains, locus YNL067W, strain RPL9B, active compounds read low 1.01 | S. cerevisiae deletion strains, locus YNL071W, strain lat1, active compounds read low 1.02 | S. cerevisiae deletion strains, locus YNL128W, strain TEP1, active compounds read low 1.01 | S. cerevisiae deletion strains, locus YNL153C, strain GIM3, active compounds read low 1.02 | S. cerevisiae deletion strains, locus YNL183C, strain NPR1, active compounds read low 0.936 | S. cerevisiae deletion strains, locus YNL209W, strain ssb2, active compounds read low 1.02 | S. cerevisiae deletion strains, locus YNL233W, strain BNI4, active compounds read low 1 | S. cerevisiae deletion strains, locus YNL248C, strain rpa49, active compounds read low 1.01 | S. cerevisiae deletion strains, locus YNL250W, strain rad50, active compounds read low 1.01 | S. cerevisiae deletion strains, locus YNL271C, strain bni1, active compounds read low 0.999 | S. cerevisiae deletion strains, locus YNL298W, strain CLA4, active compounds read low 1.01 | S. cerevisiae deletion strains, locus YNL307C, strain MCK1, active compounds read low 0.997 | S. cerevisiae deletion strains, locus YNL322C, strain KRE1 (second series), active compounds read low 1.01 | S. cerevisiae deletion strains, locus YNL322C, strain KRE1, active compounds read low 1.01 | S. cerevisiae deletion strains, locus YNR049C, strain mso1, active compounds read low 1.01 | S. cerevisiae deletion strains, locus YNR052C, strain pop2, active compounds read low 1 | S. cerevisiae deletion strains, locus YOL006C, strain TOP1, active compounds read low 1.02 | S. cerevisiae deletion strains, locus YOL012C, strain htz1 0.666 | S. cerevisiae deletion strains, locus YOL147C, strain pex11, active compounds read low 0.998 | S. cerevisiae deletion strains, locus YOR001W, strain rrp6, active compounds read low 1.01 | S. cerevisiae deletion strains, locus YOR061W, strain CKA2, active compounds read low 1.01 | S. cerevisiae deletion strains, locus YOR069W, strain VPS5, active compounds read low 1.01 | S. cerevisiae deletion strains, locus YOR070C, strain gyp1, active compounds read low 1.02 | S. cerevisiae deletion strains, locus YOR080W, strain dia2, active compounds read low 1.02 | S. cerevisiae deletion strains, locus YOR083W, strain WHI5, active compounds read low 1.02 | S. cerevisiae deletion strains, locus YOR106W, strain vam3, active compounds read low 1.02 | S. cerevisiae deletion strains, locus YOR136W, strain idh2, active compounds read low 0.998 | S. cerevisiae deletion strains, locus YOR144C, strain elg1, active compounds read low 0.993 | S. cerevisiae deletion strains, locus YOR184W, strain ser1, active compounds read low 0.998 | S. cerevisiae deletion strains, locus YOR231W, strain MKK1, active compounds read low 0.985 | S. cerevisiae deletion strains, locus YOR265W, strain rbl2, active compounds read low 1.01 | S. cerevisiae deletion strains, locus YOR270C, strain vph1, active compounds read low 1.08 | S. cerevisiae deletion strains, locus YOR290C, strain snf2, active compounds read low 1 | S. cerevisiae deletion strains, locus YOR316C, strain cot1, active compounds read low 0.999 | S. cerevisiae deletion strains, locus YPL051W, strain arl3, active compounds read low 1.02 | S. cerevisiae deletion strains, locus YPL078C, strain atp4, active compounds read low 1.01 | S. cerevisiae deletion strains, locus YPL106C, strain sse1, active compounds read low 1.03 | S. cerevisiae deletion strains, locus YPL240C, strain hsp82, active compounds read low 1.02 | S. cerevisiae deletion strains, locus YPL241C, strain CIN2, active compounds read low 1.01 | S. cerevisiae deletion strains, locus YPL256C, strain CLN2, active compounds read low 0.996 | S. cerevisiae deletion strains, locus YPR119W, strain clb2, active compounds read low 0.994 | S. cerevisiae deletion strains, locus YPR141C, strain kar3, active compounds read low 0.992 | S. cerevisiae deletion strains, locus YPR163C, strain tif3, active compounds read low 0.994 | S. cerevisiae deletion strains, locus YPR167C, strain met16, active compounds read low 1.01 | S. cerevisiae deletion strains, strain wtn01, active compounds read low 0.989 | S. cerevisiae strains, strain wild type, active compounds read low 1.01

— PubChem BioAssay AID1159580 (chemical genetic matrix, 2015)
